About 79,000 compounds went through this panel and 15% of them were active in at least one assay; those are over-represented in the sample as a whole. A number with no mark means an inactive call. Active and inactive are the calls of the source. Rule as the data show it: active = growth inhibition above about 70%; inactive = the rest.
How the values were obtained:
[1] = NCI Yeast Anticancer Drug Screen. Data for the rad50 strain (AID 155);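 also: 0% = growth of vehicle-only cultures of the same strain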; conditions: S. cerevisiae rad50 strain growth inhibition; at 50.0 µM; stronger effect = higher value
In short: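 DNA repair mutant yeast, compound exposure, growth read-out; inhibition is taken relative to vehicle.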

[2] = NCI Yeast Anticancer Drug Screen. Data for the mec2-1 strain (AID 157); conditions: S. cerevisiae mec2-1 strain, at 50.0 µM, stronger effect = higher value
In short: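 Growth inhibition is read against vehicle-treated controls after compound exposure of the mec2-1 yeast strain, which is defective in DNA damage repair or cell cycle control.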

[3] = NCI Yeast Anticancer Drug Screen. Data for the sgs1 mgt1 strain (AID 161);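 also: 0% = growth of cultures given vehicle only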; conditions: S. cerevisiae sgs1 mgt1 strain, at 50.0 µM, stronger effect = higher value
In short: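 Percent growth inhibition was derived by comparing compound-exposed mutant yeast with vehicle-exposed cultures. The strain carries alterations in DNA damage repair.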

[4] = NCI Yeast Anticancer Drug Screen. Data for the cln2 rad14 strain (AID 165);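 also: 0% = growth equal to vehicle treated cultures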; conditions: S. cerevisiae cln2 rad14 strain, at 50.0 µM, stronger effect = higher value
In short: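 Growth inhibition, relative to vehicle-treated controls, is the read-out. The test organism is a yeast strain with defined genetic alterations, cln2 rad14.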

[5] = NCI Yeast Anticancer Drug Screen. Data for the bub3 strain (AID 167); conditions: S. cerevisiae bub3 mutant strain, at 50.0 µM, stronger effect = higher value
In short: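 In this screen, a yeast mutant lacking normal mitotic checkpoint function is challenged with compound. Relative growth versus vehicle gives the inhibition value.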

[6] = NCI Yeast Anticancer Drug Screen. Data for the mlh1 rad18 strain (AID 175); conditions: S. cerevisiae mlh1 rad18 strain growth inhibition; at 50.0 µM; stronger effect = higher value
In short: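 Cells of a genetically altered yeast strain, deficient in DNA damage repair, were treated with compound. Their growth was then compared with that of vehicle-treated cultures to give inhibition.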

Compound	growth inhibition [1]	growth inhibition [2]	growth inhibition [3]	growth inhibition [4]	growth inhibition [5]	growth inhibition [6]
CN1C=CCC(C=O)C1 (stereo unspecified)	-13.5%	-4.5%	0.05%	-3.7%	1.65%	-7.2%
O=S1(=O)c2ccccc2N(O)C2=NCCN21	-50.1%	-46.7%	-65.8%	-6.35%	-30.9%	-33.9%
C=CCN1/C(=C(\C#N)c2nc3ccccc3[nH]2)Sc2c1nc[nH]c2=O	-51.6%	-27.9%	-32%	-32%	-32.9%	-49.8%
O=c1[nH]nc(SCc2ccccc2)c(=O)[nH]1	-18.1%	-3.5%	-16.6%	-5.8%	0%	-18.9%
COc1cc(C2C3=C(COC3=O)Oc3cc4c(cc32)OCO4)cc(OC)c1OC(C)=O (stereo unspecified)	-15.5%	-22.9%	1.55%	16.1%	-8.3%	-2.5%
CC1CC[P+](c2ccccc2)(c2ccccc2)CC1	22.9%	17.4%	30.3%	4.5%	22.1%	32.5%
CCOC(=O)c1c(C)cc2ccccn12	-11.4%	-12.4%	0.05%	-26.7%	8.3%	11.2%
Cc1nc2ccccc2n1CCC(N)=O	24.6%	-2.1%	6.1%	12.3%	-26.9%	-2.35%
CS(=O)(=O)N1CCCN(S(C)(=O)=O)COC1	6.2%	-6.65%	-8.75%	-2.45%	13.4%	-0.35%
CC(O)CNCc1ccc(N(C)C)cc1 (stereo unspecified)	-15.8%	0.4%	6.8%	-8.85%	-4.65%	13.7%
N#Cc1cccc(Br)c1	-11.9%	-15.8%	-1%	-11.4%	-14.9%	13.1%
O=P(CCCCCCCCCCP(=O)(c1ccccc1)c1ccccc1)(c1ccccc1)c1ccccc1	-11%	2.6%	23.5%	9.55%	2.3%	29.5%
O=C(O)c1oc2cccc3c2c1CCC3	-3.6%	1.3%	5.4%	-10.3%	-1.35%	-4.2%
CC[N+](CC)(CC)CCC[n+]1ccc(/C=N\O)cc1	3.1%	-1.6%	-16.4%	-8.25%	-0.8%	-6.25%
CNc1ncnc2nc(C)c(C)nc12	-14.1%	35.6%	-7.4%	8.4%	-6.05%	18.7%
C=C(C)C(=O)OC1C[C@H](COC(C)=O)C2CC=C(CO)C2C2OC(=O)C(=C)[C@H]12 (stereo partly specified)	16.9%	15.1%	10.2%	-1.25%	-1.25%	25.1%
CC(N(C)Cc1ccccc1)C(C)(O)c1ccccc1 (stereo unspecified)	-10.4%	6.55%	7.75%	-24.9%	51%	30.8%
O=C(CN=C(CN(c1ccccc1)c1ccccc1)Oc1c(Cl)cc(Cl)cc1Cl)n1cnc2ccccc21	0.9%	-9%	35.3%	-63.4%	-46.4%	10.4%
CC(=O)OC1[C@H](OC(C)=O)C2=C(C)[C@@H](OC(C)=O)C[C@@]2(C(C)(C)O)[C@@H](OC(C)=O)[C@H]2[C@@]1(C)[C@@H](OC(C)=O)CC(OC(C)=O)[C@]21CO1 (stereo partly specified)	3.4%	29.9%	-20.3%	7.05%	-32.8%	-59%
CCOC(=O)C(OCC1CC=CCC1)Sc1ccccc1 (stereo unspecified)	10.6%	-24.6%	-4.95%	-19.3%	-9.7%	-13.9%
COc1ccccc1C(=O)O	-7.45%	-16.8%	-9.4%	-1.75%	-7.35%	-5%

Compound	growth inhibition [1]	growth inhibition [2]	growth inhibition [3]	growth inhibition [4]	growth inhibition [5]	growth inhibition [6]
NC(=O)c1nsc(-c2ccc([N+](=O)[O-])cc2)c1N	-10.8%	0.9%	-1.8%	30.6%	-17.8%	-3.7%
CCOC1C[C@H]2C[C@H]3[C@@H]4CC=C5C[C@@H](OC(C)=O)CC[C@]5(C)[C@H]4CC[C@]3(C)C2=C(C)O1 (stereo partly specified)	20.9%	12.7%	22.9%	36%	8.05%	20.6%
c1ccc(CCN2CCCCCCCC2)nc1	1.35%	7.9%	-4.35%	-23.2%	-8.95%	-0.35%
NNc1ccc(C(=O)O)cc1	-3.6%	12.1%	-2.1%	11%	-2.35%	-4.9%
COCC(C)(c1cn(C)c2ccccc12)c1cn(C)c2ccccc12	-2.5%	-19.2%	-11.4%	-17.9%	5.05%	-10.1%
COc1cccc([N+](=O)[O-])c1	18.3%	32.2%	-14.8%	-5.9%	-0.9%	5.75%
O=S(=O)(Nc1ccccc1Cl)c1ccc(F)cc1	-5.85%	-16.1%	-6.6%	4.7%	-24%	20.9%
CCn1nc(C(=O)O)c(=O)c2cc3c(cc21)OCO3	8.1%	7.2%	-9.85%	-15.7%	-3.9%	7.4%
CCOC(=O)c1c[nH]c2cc(Cl)cc(OC)c2c1=O	-11.3%	-5.6%	-1%	-32.9%	-7.35%	-17%
COC(=O)C1(O)C(=O)NC2=C1C(=O)c1ccccc1C2=O (stereo unspecified)	9.75%	5.8%	8.05%	-8.7%	28.9%	13.8%
CC(=O)OCCOCNC(=S)NCc1ccco1	11.2%	-7.25%	-40%	9.3%	5.85%	-10.3%
CN(C)c1ccc(/C=N/NC(=O)c2ccccc2NC(=O)C2CC2)cc1	-11.4%	1.4%	27%	-18.8%	24.8%	26.6%
COc1nc(NC2OC(CO)C(O)C(O)C2O)c(C=O)c(=O)n1C (stereo unspecified)	2.45%	-6.55%	-16.1%	9.9%	-7.3%	-7.4%
COC(=O)C(NC(=O)c1ccccc1)C(c1c(O)cc(O)cc1O)P(=O)(OC)OC (stereo unspecified)	-4.75%	10.3%	12.4%	3.35%	1%	18%
COC(=O)CC1(O)C=CC(=O)c2ccccc21 (stereo unspecified)	2.35%	-6.65%	-3.8%	-25.9%	44%	-5.7%
COC(=O)c1nc(=S)[nH]c(C(=O)OC)c1C(=O)c1ccccc1O	21.9%	11.9%	14.1%	3.4%	29.1%	30%
CCC1SC(C)C(=O)NC1=O (stereo unspecified)	-14.8%	3.9%	-0.7%	-14.3%	-8.2%	37.1%
CCC[CH2][Sn]1([CH2]CCC)[O]C2C(CO)OC(n3c(Br)c(C(N)=O)c4c(N)ncnc43)C2[O]1 (stereo unspecified)	98.3% (active)	98.4% (active)	98.7% (active)	97.5% (active)	97.5% (active)	98.5% (active)
COc1cc([N+](=O)[O-])c(OC)cc1N	2.45%	-8.3%	-13.1%	-27.4%	-27.4%	27.6%
CSc1nc2nc(C)c(C)nc2c(=O)[nH]1	-21.9%	-19.4%	-43.5%	3.9%	-0.75%	-32%
